In PMC12820563, “FoxP3 forms a head-to-head dimer in vivo and stabilizes its multimerization on adjacent microsatellites”:
Over roughly 16,000 sequences, “rpm ratio (pull-down/input)” has its median near 0.5; the highest 2% begin near 5.5. Many of the other results were omitted from the sample, so the highest values are more common in it than they were.

biological target: T1, MBP-FoxP3dN (Mus musculus, UniProt Q99JB6 188-423); experiment: PD-seq (MBP pull-down with sequencing); 20 mM Tris-HCl pH 7.5, 100 mM NaCl, 1.5 mM MgCl2, 0.4 uM protein, 0.1 uM dsDNA library, 30 min, room temperature, amylose pull-down; high values mean tight binding; details: protein: recombinant; tags: His6-MBP; chain copies: 2; dsDNA, one strand shown
T1 sequence: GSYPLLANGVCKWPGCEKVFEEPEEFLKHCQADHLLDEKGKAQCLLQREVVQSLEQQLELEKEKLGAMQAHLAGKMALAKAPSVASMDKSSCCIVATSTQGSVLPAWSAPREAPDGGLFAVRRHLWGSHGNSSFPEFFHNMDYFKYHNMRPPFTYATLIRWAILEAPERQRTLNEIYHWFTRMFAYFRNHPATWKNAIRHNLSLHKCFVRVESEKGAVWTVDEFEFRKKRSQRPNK
How it was run: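 His6-MBP-tagged mouse FoxP3 or FoxP1 fragment lacking the N-terminus, expressed in E. coli, was mixed at 0.4 µM with 0.1 µM Klenow-filled double-stranded degenerate DNA library. Incubation was 30 min at room temperature in Tris pH 7.5 buffer with NaCl and MgCl2. Complexes were caught on amylose resin and washed three times; DNA was released with proteinase K, PCR-barcoded and Illumina-sequenced. Binding is reads-per-million enrichment, pull-down over input, with replicates pooled.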

Compared with “GATGATTGTTCTCCCAGCTGATGAATTGTGCACCTCGAGTAAACAAATTTTCCTAATCTTTCTGTTCAAGCGCCATCTAC”, “GATGATTGTTCTCCCAGCTGATGAATTCGGAACGTCGAGTAAACAAATTTTCCTAATCTTTCTGTTCAAGCGCCATCTAC” is lower in binding signal: 2.92 RPM ratio (pull-down/input) for the first, 0.297 RPM ratio (pull-down/input) for the second.

First: GATGATTGTTCTCCCAGCTGATGAATTGATTCAGTCGAGTAAACAAATTTTCCTAATCTTTCTGTTCAAGCGCCATCTAC
Second: GATGATTGTTCTCCCAGCTGATGAATTGTGGGGGTCGAGTAAACAAATTTTCCTAATCTTTCTGTTCAAGCGCCATCTAC
The binding signal of the first is lower: 0.28 RPM ratio (pull-down/input) for the first, 0.783 RPM ratio (pull-down/input) for the second.

Compared with “GATGATTGTTCTCCCAGCTGATGAATTCTAAAGCTCGAGTAAACAAATTTTCCTAATCTTTCTGTTCAAGCGCCATCTAC”, “GATGATTGTTCTCCCAGCTGATGAATTGTTTGCTTCGAGTAAACAAATTTTCCTAATCTTTCTGTTCAAGCGCCATCTAC” is higher in binding signal: 0.248 RPM ratio (pull-down/input) for the first, 6.19 RPM ratio (pull-down/input) for the second.

First: GATGATTGTTCTCCCAGCTGATGAATTTGCTTCTTCGAGTAAACAAATTTTCCTAATCTTTCTGTTCAAGCGCCATCTAC
Second: GATGATTGTTCTCCCAGCTGATGAATTTTTTGCTTCGAGTAAACAAATTTTCCTAATCTTTCTGTTCAAGCGCCATCTAC
The binding signal of the first is higher: 2.97 RPM ratio (pull-down/input) for the first, 0.306 RPM ratio (pull-down/input) for the second.

Compared with “GATGATTGTTCTCCCAGCTGATGAATTAGCTCGCTCGAGTAAACAAATTTTCCTAATCTTTCTGTTCAAGCGCCATCTAC”, “GATGATTGTTCTCCCAGCTGATGAATTCCGGGTGTCGAGTAAACAAATTTTCCTAATCTTTCTGTTCAAGCGCCATCTAC” is higher in binding signal: 0.272 RPM ratio (pull-down/input) for the first, 0.669 RPM ratio (pull-down/input) for the second.

Going from “GATGATTGTTCTCCCAGCTGATGAATTCCGATTGTCGAGTAAACAAATTTTCCTAATCTTTCTGTTCAAGCGCCATCTAC” to “GATGATTGTTCTCCCAGCTGATGAATTAAGTAATTCGAGTAAACAAATTTTCCTAATCTTTCTGTTCAAGCGCCATCTAC”, the binding signal falls from 1.93 RPM ratio (pull-down/input) to 1.05 RPM ratio (pull-down/input).

Compared with “GATGATTGTTCTCCCAGCTGATGAATTGATCTTGTCGAGTAAACAAATTTTCCTAATCTTTCTGTTCAAGCGCCATCTAC”, “GATGATTGTTCTCCCAGCTGATGAATTTTGCCTCTCGAGTAAACAAATTTTCCTAATCTTTCTGTTCAAGCGCCATCTAC” is higher in binding signal: 0.293 RPM ratio (pull-down/input) for the first, 5.78 RPM ratio (pull-down/input) for the second.

First: GATGATTGTTCTCCCAGCTGATGAATTGCGCCTCTCGAGTAAACAAATTTTCCTAATCTTTCTGTTCAAGCGCCATCTAC
Second: GATGATTGTTCTCCCAGCTGATGAATTTGCCTCCTCGAGTAAACAAATTTTCCTAATCTTTCTGTTCAAGCGCCATCTAC
The binding signal of the first is higher: 7.17 RPM ratio (pull-down/input) for the first, 2.37 RPM ratio (pull-down/input) for the second.

First: GATGATTGTTCTCCCAGCTGATGAATTCTTTGCCTCGAGTAAACAAATTTTCCTAATCTTTCTGTTCAAGCGCCATCTAC
Second: GATGATTGTTCTCCCAGCTGATGAATTGCCTCTCTCGAGTAAACAAATTTTCCTAATCTTTCTGTTCAAGCGCCATCTAC
The binding signal of the first is lower: 0.403 RPM ratio (pull-down/input) for the first, 1.04 RPM ratio (pull-down/input) for the second.

Compared with “GATGATTGTTCTCCCAGCTGATGAATTTTGCGCCTCGAGTAAACAAATTTTCCTAATCTTTCTGTTCAAGCGCCATCTAC”, “GATGATTGTTCTCCCAGCTGATGAATTTGCCGCCTCGAGTAAACAAATTTTCCTAATCTTTCTGTTCAAGCGCCATCTAC” is lower in binding signal: 2.67 RPM ratio (pull-down/input) for the first, 0.88 RPM ratio (pull-down/input) for the second.

Compared with “GATGATTGTTCTCCCAGCTGATGAATTTGCCCTCTCGAGTAAACAAATTTTCCTAATCTTTCTGTTCAAGCGCCATCTAC”, “GATGATTGTTCTCCCAGCTGATGAATTTGCCTCTTCGAGTAAACAAATTTTCCTAATCTTTCTGTTCAAGCGCCATCTAC” is higher in binding signal: 0.526 RPM ratio (pull-down/input) for the first, 2.52 RPM ratio (pull-down/input) for the second.

Going from “GATGATTGTTCTCCCAGCTGATGAATTGTTTGCCTCGAGTAAACAAATTTTCCTAATCTTTCTGTTCAAGCGCCATCTAC” to “GATGATTGTTCTCCCAGCTGATGAATTTTTTGCCTCGAGTAAACAAATTTTCCTAATCTTTCTGTTCAAGCGCCATCTAC”, the binding signal falls from 5.67 RPM ratio (pull-down/input) to 0.432 RPM ratio (pull-down/input).

Compared with “GATGATTGTTCTCCCAGCTGATGAATTTGTTGCCTCGAGTAAACAAATTTTCCTAATCTTTCTGTTCAAGCGCCATCTAC”, “GATGATTGTTCTCCCAGCTGATGAATTAGGTCCTTCGAGTAAACAAATTTTCCTAATCTTTCTGTTCAAGCGCCATCTAC” is lower in binding signal: 7.02 RPM ratio (pull-down/input) for the first, 0.354 RPM ratio (pull-down/input) for the second.

First: GATGATTGTTCTCCCAGCTGATGAATTCTCTCCATCGAGTAAACAAATTTTCCTAATCTTTCTGTTCAAGCGCCATCTAC
Second: GATGATTGTTCTCCCAGCTGATGAATTGGTACGCTCGAGTAAACAAATTTTCCTAATCTTTCTGTTCAAGCGCCATCTAC
The binding signal of the first is lower: 0.223 RPM ratio (pull-down/input) for the first, 0.466 RPM ratio (pull-down/input) for the second.

Compared with “GATGATTGTTCTCCCAGCTGATGAATTTTGCCTTTCGAGTAAACAAATTTTCCTAATCTTTCTGTTCAAGCGCCATCTAC”, “GATGATTGTTCTCCCAGCTGATGAATTGCCTTTTTCGAGTAAACAAATTTTCCTAATCTTTCTGTTCAAGCGCCATCTAC” is lower in binding signal: 5.56 RPM ratio (pull-down/input) for the first, 1.02 RPM ratio (pull-down/input) for the second.

Compared with “GATGATTGTTCTCCCAGCTGATGAATTTGCGCCTTCGAGTAAACAAATTTTCCTAATCTTTCTGTTCAAGCGCCATCTAC”, “GATGATTGTTCTCCCAGCTGATGAATTTGCCTTTTCGAGTAAACAAATTTTCCTAATCTTTCTGTTCAAGCGCCATCTAC” is lower in binding signal: 3.88 RPM ratio (pull-down/input) for the first, 2.1 RPM ratio (pull-down/input) for the second.

With “GATGATTGTTCTCCCAGCTGATGAATTGCGCCTTTCGAGTAAACAAATTTTCCTAATCTTTCTGTTCAAGCGCCATCTAC” the binding signal was 6.82 RPM ratio (pull-down/input).
